Measured values as given in ChEMBL document CHEMBL1961873, “Compounds: GSK PKIS; Assays: Nanosyn kinase panel” (2012).

Experiments:
[1] = target: T1, Muscle, skeletal receptor tyrosine-protein kinase (Homo sapiens) (UniProt O15146); settings: at 1 µM;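 note: reported value is the mean percent inhibition of MuSK kinase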
T1 sequence (whole entry): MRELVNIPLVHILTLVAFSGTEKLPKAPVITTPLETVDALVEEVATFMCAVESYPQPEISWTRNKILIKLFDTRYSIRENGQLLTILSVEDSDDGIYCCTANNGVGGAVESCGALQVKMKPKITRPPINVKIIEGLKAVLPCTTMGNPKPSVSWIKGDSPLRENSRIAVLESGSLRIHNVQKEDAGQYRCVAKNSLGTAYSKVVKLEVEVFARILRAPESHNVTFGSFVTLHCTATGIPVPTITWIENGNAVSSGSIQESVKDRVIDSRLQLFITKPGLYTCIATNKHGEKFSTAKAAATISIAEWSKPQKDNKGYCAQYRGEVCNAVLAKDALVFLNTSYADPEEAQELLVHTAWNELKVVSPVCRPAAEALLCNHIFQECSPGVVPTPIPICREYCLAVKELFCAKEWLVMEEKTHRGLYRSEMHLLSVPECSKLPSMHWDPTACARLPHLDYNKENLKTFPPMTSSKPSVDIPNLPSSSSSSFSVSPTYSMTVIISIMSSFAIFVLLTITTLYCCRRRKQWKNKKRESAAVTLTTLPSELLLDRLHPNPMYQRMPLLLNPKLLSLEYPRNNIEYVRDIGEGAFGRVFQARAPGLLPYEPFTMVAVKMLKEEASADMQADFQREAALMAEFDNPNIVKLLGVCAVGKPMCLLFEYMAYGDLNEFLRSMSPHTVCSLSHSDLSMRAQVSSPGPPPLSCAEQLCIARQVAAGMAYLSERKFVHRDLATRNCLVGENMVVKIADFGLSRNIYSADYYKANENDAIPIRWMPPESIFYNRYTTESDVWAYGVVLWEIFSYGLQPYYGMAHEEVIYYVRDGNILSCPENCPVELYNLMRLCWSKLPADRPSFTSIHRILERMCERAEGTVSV

[2] = target: Platelet-derived growth factor receptor alpha (Homo sapiens) (UniProt P16234); settings: at 0.1 µM
[3] = target: Platelet-derived growth factor receptor alpha (Homo sapiens) (UniProt P16234); settings: at 1 µM
[4] = test system: Platelet-derived growth factor receptor alpha (Homo sapiens), P16234 [D842V]; settings: at 0.1 µM
[5] = test system: Platelet-derived growth factor receptor alpha (Homo sapiens), P16234 [D842V]; settings: at 1 µM
[6] = test system: Platelet-derived growth factor receptor alpha (Homo sapiens), P16234 [T674I]; settings: at 0.1 µM
[7] = test system: Platelet-derived growth factor receptor alpha (Homo sapiens), P16234 [T674I]; settings: at 1 µM
[8] = test system: Platelet-derived growth factor receptor alpha (Homo sapiens), P16234 [V561D]; settings: at 0.1 µM
[9] = test system: Platelet-derived growth factor receptor alpha (Homo sapiens), P16234 [V561D]; settings: at 1 µM
[10] = target: Platelet-derived growth factor receptor beta (Homo sapiens) (UniProt P09619); settings: at 0.1 µM;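 note: reported value is the mean percent inhibition of the kinase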
Platelet-derived growth factor receptor beta (Homo sapiens), sequence (P09619 whole entry): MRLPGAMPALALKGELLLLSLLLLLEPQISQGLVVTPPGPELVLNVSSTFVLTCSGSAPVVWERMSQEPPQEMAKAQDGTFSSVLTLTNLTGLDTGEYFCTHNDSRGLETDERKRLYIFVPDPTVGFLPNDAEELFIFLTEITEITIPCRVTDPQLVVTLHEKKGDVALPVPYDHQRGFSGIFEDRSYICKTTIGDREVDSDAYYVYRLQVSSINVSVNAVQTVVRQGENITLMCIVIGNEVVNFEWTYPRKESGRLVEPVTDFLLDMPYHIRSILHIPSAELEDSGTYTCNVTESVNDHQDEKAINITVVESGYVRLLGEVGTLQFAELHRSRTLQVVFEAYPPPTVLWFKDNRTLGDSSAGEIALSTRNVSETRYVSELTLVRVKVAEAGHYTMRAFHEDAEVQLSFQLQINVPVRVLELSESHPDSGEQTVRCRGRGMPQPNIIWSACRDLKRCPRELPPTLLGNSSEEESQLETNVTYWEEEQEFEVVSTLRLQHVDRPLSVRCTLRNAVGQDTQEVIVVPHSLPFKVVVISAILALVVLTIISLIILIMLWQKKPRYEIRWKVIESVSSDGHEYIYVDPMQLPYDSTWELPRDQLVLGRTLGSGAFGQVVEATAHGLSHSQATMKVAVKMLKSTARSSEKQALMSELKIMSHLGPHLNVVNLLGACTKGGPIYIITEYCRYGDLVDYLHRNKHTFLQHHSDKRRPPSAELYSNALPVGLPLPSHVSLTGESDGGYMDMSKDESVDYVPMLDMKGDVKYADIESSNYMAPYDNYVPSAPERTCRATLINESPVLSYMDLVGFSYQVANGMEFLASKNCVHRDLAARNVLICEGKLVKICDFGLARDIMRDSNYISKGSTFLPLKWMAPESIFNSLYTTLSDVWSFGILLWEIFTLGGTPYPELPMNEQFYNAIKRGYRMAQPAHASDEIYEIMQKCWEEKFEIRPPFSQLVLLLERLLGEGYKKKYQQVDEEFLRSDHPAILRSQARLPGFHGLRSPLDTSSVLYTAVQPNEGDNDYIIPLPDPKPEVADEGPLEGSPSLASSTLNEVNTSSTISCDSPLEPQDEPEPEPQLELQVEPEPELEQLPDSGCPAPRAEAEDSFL

Platelet-derived growth factor receptor alpha (Homo sapiens), sequence (P16234 whole entry): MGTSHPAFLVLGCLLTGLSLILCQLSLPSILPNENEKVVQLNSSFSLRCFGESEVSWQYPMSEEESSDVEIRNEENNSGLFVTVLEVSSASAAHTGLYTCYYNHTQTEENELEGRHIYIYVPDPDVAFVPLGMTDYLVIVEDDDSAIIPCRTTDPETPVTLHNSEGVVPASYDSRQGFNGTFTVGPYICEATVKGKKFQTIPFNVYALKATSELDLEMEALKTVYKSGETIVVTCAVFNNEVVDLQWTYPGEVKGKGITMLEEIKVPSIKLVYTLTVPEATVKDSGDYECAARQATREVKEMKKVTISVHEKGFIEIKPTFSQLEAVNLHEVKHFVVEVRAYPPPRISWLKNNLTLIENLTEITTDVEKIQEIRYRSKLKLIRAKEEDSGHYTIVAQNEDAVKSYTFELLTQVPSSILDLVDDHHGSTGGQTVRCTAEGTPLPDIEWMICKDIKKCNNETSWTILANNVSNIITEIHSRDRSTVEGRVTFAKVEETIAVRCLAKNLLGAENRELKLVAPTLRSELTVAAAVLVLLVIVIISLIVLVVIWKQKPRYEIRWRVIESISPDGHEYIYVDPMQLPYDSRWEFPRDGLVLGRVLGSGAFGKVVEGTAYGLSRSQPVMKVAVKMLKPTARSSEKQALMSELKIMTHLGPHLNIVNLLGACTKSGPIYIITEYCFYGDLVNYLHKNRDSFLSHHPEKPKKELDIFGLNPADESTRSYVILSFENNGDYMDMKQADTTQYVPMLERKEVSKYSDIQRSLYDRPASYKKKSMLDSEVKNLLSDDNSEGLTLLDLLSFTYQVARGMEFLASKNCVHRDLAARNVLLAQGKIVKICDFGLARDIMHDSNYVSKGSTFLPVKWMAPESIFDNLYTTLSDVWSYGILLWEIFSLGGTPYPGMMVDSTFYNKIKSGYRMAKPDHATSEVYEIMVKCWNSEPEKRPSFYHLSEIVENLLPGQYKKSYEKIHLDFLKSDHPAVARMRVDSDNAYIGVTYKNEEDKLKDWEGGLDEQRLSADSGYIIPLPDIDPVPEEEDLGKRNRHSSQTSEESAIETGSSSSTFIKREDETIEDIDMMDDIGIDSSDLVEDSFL
Platelet-derived growth factor receptor alpha (Homo sapiens), P16234 [V561D], sequence (P16234 whole entry V561D): as the sequence (P16234 whole entry) above, with V561D counted along it
Platelet-derived growth factor receptor alpha (Homo sapiens), P16234 [D842V], sequence (P16234 whole entry D842V): as the sequence (P16234 whole entry) above, with D842V counted along it
Platelet-derived growth factor receptor alpha (Homo sapiens), P16234 [T674I], sequence (P16234 whole entry T674I): as the sequence (P16234 whole entry) above, with T674I counted along it

| Structure (SMILES) | inhibition [1] [%] | inhibition [2] [%] | inhibition [3] [%] | inhibition [4] [%] | inhibition [5] [%] | inhibition [6] [%] | inhibition [7] [%] | inhibition [8] [%] | inhibition [9] [%] | inhibition [10] [%] |
| --- | --- | --- | --- | --- | --- | --- | --- | --- | --- | --- |
| C[C@@H](Oc1cc(-n2cnc3ccc(OC[C@@H](O)CO)cc32)sc1C(N)=O)c1ccccc1Cl | 51.4 | 13.8 | 62.4 | 4.15 | 40.5 | 0.37 | 51.2 | 7.79 | 50.1 | 7.9 |
| CC(C)c1ccc(Nc2nccc(-c3cnn4ncccc34)n2)cc1 | 8.57 | 13 | 43.5 | 6.98 | 43 | 12.4 | 63.6 | 18.9 | 55.2 | 9.63 |
| COc1ccc2ncnc(Nc3ccc(OCc4ccccc4)cc3)c2c1 | 1.74 | 4.33 | 12.2 | 0.76 | 1.54 | 2.64 | 4.95 | 1.76 | 4.16 | 0.54 |
| Nc1nccc(-c2c(-c3ccc(F)cc3)ncn2CCCN2CCOCC2)n1 | 3.99 | 4.62 | 14.7 | 1.96 | 6.03 | 6.08 | 7.81 | 3.07 | 8.56 | 3.65 |
| CCS(=O)(=O)c1ccc(OC)c(Nc2nccc(N(C)c3ccc4c(C)n[nH]c4c3)n2)c1 | 1.07 | 22.9 | 67.5 | 21.8 | 74.3 | 5.5 | 12.5 | 20.5 | 69.5 | 20.9 |
| NS(=O)(=O)c1ccc(Nc2cc(-c3cccc(O)c3)n[nH]2)cc1 | 12.9 | 16.7 | 40.4 | 4.21 | 13.8 | 12.8 | 6.05 | 17.7 | 49 | 9.08 |
| COc1cc2ncnc(Nc3ccc(C)c(O)c3)c2cc1OC | 7.42 | 85.7 | 93.9 | 94.2 | 98 | 6.7 | 16.9 | 89.4 | 97.8 | 33.2 |
| O=C1Nc2ccc(-c3cccnc3)cc2C1=Cc1cc(Br)c(O)c(Br)c1 | 5.67 | 10.2 | 20.2 | 4.65 | 12.5 | 5.16 | 5.71 | 5.57 | 23.6 | 1.45 |
| COC(=O)c1ccc2c(c1)C(=Cc1cc(Br)c(O)c(Br)c1)C(=O)N2 | 8.06 | 5.39 | 16.1 | 2.33 | 12.2 | 1.96 | 3.91 | 4.32 | 12.3 | 1.55 |
| Cc1ccc(Nc2ccnc(Nc3cccc(C(N)=O)c3)n2)cc1O | 26.7 | 48.1 | 82.3 | 48.4 | 88.5 | 6.94 | 26.3 | 46.3 | 87.2 | 54.7 |
| CN(C)C(=O)O[C@@H]1CN[C@@H](C#Cc2cc3ncnc(Nc4ccc(OCc5cccc(F)c5)c(Cl)c4)c3s2)C1 | 1.14 | 3.88 | 7.94 | 0.63 | 1.66 | 1 | 0.01 | 0.98 | 5.29 | 5.61 |
| Cc1ccc(O)cc1Nc1ccnc2ccc(S(C)(=O)=O)cc12 | 5.56 | 72.2 | 85 | 88.8 | 97.1 | 7.4 | 14.8 | 84.7 | 95 | 63.8 |
| NC(=O)c1cccc(Nc2nccc(Nc3cccc(F)c3)n2)c1 | 7.74 | 7.13 | 43.4 | 1.84 | 33.6 | 0.83 | 5.92 | 6.64 | 46 | 11.5 |
| Cc1nc(-c2ccccc2)n2nc(NCCCN3CCOCC3)ncc12 | 5.56 | 3.35 | 9.81 | 0.64 | 6.14 | 3 | 5.5 | 2.27 | 3.3 | 1.99 |
| c1ccc(Cc2nc3ccc(Nc4ncnc5ccccc45)cc3[nH]2)cc1 | 3.78 | 8.25 | 17 | -0.75 | 1 | 3.02 | 5.74 | 3.34 | 12.9 | 4.81 |
| COc1cccc(-n2ncc3c(N/N=C/c4ccc(C)cc4)ncnc32)c1 | 13 | 8.78 | 23.2 | 6.24 | 24.4 | 4.6 | 17.1 | 7.1 | 25.9 | 7.34 |
| COc1cccc(-n2nc(C)c3c(N/N=C(\C)c4ccncc4)ncnc32)c1 | 0.36 | 1.29 | 7.93 | -0.18 | 1.8 | 1.42 | 4.43 | 0.1 | 0.01 | 3.11 |
